Screening data (PubChem BioAssay)
Glioma ERSR ind – qHTS for Inducers of the Endoplasmic Reticulum Stress Response (ERSR) in Human Glioma: qHTS; U87-MG GRP78 promoter luciferase reporter, 16 h; Potency, µM, actives largely listed as activators; actives 0.02% (n = 420,000); AID 602332, 2012; further: series mostly up to about 76 µM; nearly all actives have a fitted effect of over 35% in size
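ERSR induction read as luciferase luminescence (Bright-Glo, 10 min at room temperature) in stably transfected human U87-MG glioma cells exposed to compounds for 16 h, using GRP78 as sensor.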
VDR inhibitor – Inhibitors of the vitamin D receptor (VDR): qHTS; Vitamin D3 receptor (Homo sapiens), P11473; VDR-SRC2-3 peptide fluorescence polarization, 2 h; Potency, µM, most hits filed as inhibitors; actives 0.93% (n = 400,000); AID 504847, 2011
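Inhibition of the VDR/SRC2-3 peptide interaction is quantified by fluorescence polarization. Compounds (23 nl, pintool) incubate with the reagents for 2 hours at ambient room temperature.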
ALOX12 inh – Primary qHTS assay for inhibitors of human arachidonate 12S-lipoxygenase (ALOX12): Round 2. purified 12hLO, xylenol orange hydroperoxide absorbance. AID 1671190, 2021. actives 1.1% (n = 580,000). Potency, µM (highest dose often 108 µM), actives largely listed as inhibitors
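Purified human 12hLO at 150 nM in 25 mM Hepes, 0.01% Triton X-100, pH 7.0, preincubated 15 min at room temperature with compound. Reaction started with 40 uM arachidonic acid, 30 min at room temperature. Hydroperoxide measured by Fe-xylenol orange, 573/405 nm absorbance ratio.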
Sfp inh – qHTS Assay for Inhibitors of Bacillus subtilis Sfp phosphopantetheinyl transferase (PPTase). Biochemical Sfp PPTase activity, qHTS. Potency, µM, hits mostly inhibitors. actives 3.5% (n = 310,000). AID 1490, 2009;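 further: the enzyme is Sfp with the accession as filed and its product quenches rhodamine fluorescence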
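Step 1, compound plus 15 nM Sfp-PPTase, 15 min, room temperature. Step 2, add rhodamine-CoA (5 uM) and BHQ-2-YbbR (12.5 uM). Step 3, read 525/598 nm fluorescence at 0 and 30 min.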
G9a block – qHTS Assay for Inhibitors of Histone Lysine Methyltransferase G9a; Potency, µM (top dose mostly 102 µM), hits mostly inhibitors; G9a H3K9 monomethylation, AlphaScreen, 2 h; actives 8.8% (n = 350,000); Histone-lysine N-methyltransferase EHMT2 (Homo sapiens), Q96KQ7; AID 504332, 2011; further: nearly all actives have a fitted effect of over 75% in size
Target sequence (Q96KQ7 913-1193 limits assumed): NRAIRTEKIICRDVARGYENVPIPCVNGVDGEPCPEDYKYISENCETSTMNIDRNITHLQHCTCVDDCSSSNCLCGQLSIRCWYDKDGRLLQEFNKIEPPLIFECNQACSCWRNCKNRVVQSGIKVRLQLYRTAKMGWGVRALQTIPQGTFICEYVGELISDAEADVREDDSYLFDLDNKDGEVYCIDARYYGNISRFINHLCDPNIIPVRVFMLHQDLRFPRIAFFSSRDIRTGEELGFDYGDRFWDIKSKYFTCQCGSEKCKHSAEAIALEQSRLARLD
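Compounds were preincubated with 20 nM G9a for 15 min, after which biotinylated H3K9 peptide (500 nM) and SAM (20 uM) started a 2 h room-temperature reaction. Monomethylated product was quantified by antibody-based AlphaScreen chemiluminescence.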
Numbers stand for hits; 0 = inactive; ? = inconclusive; - = not tested or not shown; [ ] = dose if it differs, or a comment. The sample as a whole holds a higher share of hits than the screen did. The call rests on the fitted dose curve; in most records, active means well fitted curve in the direction sought with a large enough effect; inconclusive means small, poorly fitted or top-dose-only effect, or another doubt; inactive means no such curve, though single readings can be large; an effect the other way counts as inactive or inconclusive.

SMILES	Glioma ERSR ind	VDR inhibitor	ALOX12 inh	Sfp inh	G9a block
CCOC(=O)c1c(NC(=O)c2ccc(Br)o2)sc(C)c1CC	0	0	0	?	0
O=C(CSc1ccc(C(F)(F)F)cc1[N+](=O)[O-])Nc1ccccc1	0	0	0	0	0
O=C1C2C3C=CC(C2C(=O)N1c1ccc(O)cc1)C1C2C(=O)N(c4ccc(O)cc4)C(=O)C2C31 (configuration not stated)	0	0	0	0	50µM
CCN(CC)c1cccc(OC2=NS(=O)(=O)c3ccccc32)c1	0	0	?	0	16µM
CCOC(=O)c1cc(S(=O)(=O)Nc2cc(F)ccc2C)[nH]n1	0	0	?	-	18µM
Cc1c(S(=O)(=O)c2ccccn2)c(N)n(Cc2cccc(Cl)c2)c1C	0	0	?	?	28µM
COc1ccc(OC)c(NC(=S)N(CCc2c(C)[nH]c3ccc(C)cc23)Cc2cccs2)c1	0	0	0	0	45µM
CC(NS(=O)(=O)c1cccc2nsnc12)C12CC3CC(CC(C3)C1)C2 (configuration not stated)	-	-	0	-	-
Cc1cccc(Nc2nc(-c3ccc4c(c3)OCCO4)cs2)c1	0	0	?	0	7.9µM
CCCCS/C(=C(/C#N)C(N)=O)c1cc2c([nH]1)CCCC2	0	0	?	?	20µM
CSC(=S)NN=C1CCCC1	-	-	0	-	-
O=C(CSc1n[nH]c(-c2ccncc2)n1)Nc1ccccc1Cl	0	0	0	-	50.1µM
CC(C)C1Nc2c(O)cc(Cl)c([N+](=O)[O-])c2C2C=CCC21 (configuration not stated)	0	0	?	0	25µM
Cc1ccc(-c2nnc(SCc3ccc(C#N)cc3)n2Cc2ccco2)cc1	0	0	0	0	-
COc1ccc(-n2cc(-c3ccc(OC)c(OC)c3)[nH]c2=S)cc1	0	0	?	45µM	0.89µM
O=C(NC(=S)Nc1c(Cl)cc(Cl)cc1Cl)c1ccccc1	0	-	35µM	-	-
CC(=O)N1c2ccccc2Sc2ccc3ccccc3c21	0	-	0	-	-
COc1cccc(CN2Cc3cc(NC(=O)c4cccc(OC)c4)ccc3OCC2=O)c1	-	-	0	-	-
COc1cccc(NC(=O)c2sc3ncn(CC(=O)N4CCN(c5ccccn5)CC4)c(=O)c3c2C)c1	0	25µM	0	0	0
Cc1ccc(C(=O)NCC(=O)OC(C)C(=O)Nc2ccc(N(C)C)cc2)s1 (configuration not stated)	0	0	0	0	39.8µM
C=C(C)COc1ccc2c(=O)c(-c3ccc(OC)c(OC)c3)c(C)oc2c1	-	-	0	-	-
O=C(c1ccc2c(c1)OCO2)N1CCn2c(nnc2C2CCCNC2)C1 (configuration not stated)	-	-	0[6.33 µM]	-	-
Cc1ccc(S(=O)(=O)NC(Cc2ccccc2)C(=O)O)cc1 (configuration not stated)	0	0	0	0	0
COc1cc(C(C)=O)ccc1OS(=O)(=O)c1ccc2c(c1)CCCC2	-	-	0	-	-
